“And” between values parts separate entries of the source, which are not always exact repeats. Equal values may be shown once. Records with an inconclusive call do not appear. Entries that show only a call come without a potency. Where a structure was tested more than once in an assay, its records may differ in their call. The source made the active and inactive calls. Unless noted, calls follow the shape of the dose curve; as a rule, active = well fitted curve in the direction sought with a large enough effect in the repeat runs; inconclusive = weak or mixed curves; inactive = no such curve, though single readings can be large; an effect the other way counts as inactive or inconclusive.
assay: qHTS assay to identify small molecule antagonists of the progesterone receptor (PR) signaling pathway - cell viability counter screen (AID 1346798); conditions: PR-UAS-bla HEK293T viability, CellTiter-Glo luminescence, 16 h; series mostly up to 92.4 µM; also: nearly all actives have a fitted effect of over 50% in size
Method in brief: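 HEK293T PR-UAS-bla, 2% charcoal-stripped FBS; 4 hr pre-plate; cpd + R5020, 16 h 37C; LiveBLAzer read first; then CellTiter-Glo 30 min RT, luminescence.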
Potency is read from the fitted curve at half-maximal effect.

SMILES | Potency
CCOCN(C(=O)CCl)c1c(C)cccc1CC | inactive
CCOC(=S)S | 4.86 µM (active)
O=C(O)CC[N+](=O)[O-] | inactive
COP(=S)(OC)Oc1ccc([N+](=O)[O-])cc1 | inactive
CCC(CC)Nc1c([N+](=O)[O-])cc(C)c(C)c1[N+](=O)[O-] | inactive
CC(C)=CC1C(C(=O)OCc2coc(Cc3ccccc3)c2)C1(C)C (stereo not given) | inactive
O=S(=O)(Oc1ccc(Cl)cc1)c1ccc(Cl)cc1 | inactive
CCc1cccc(CC)c1N(COC)C(=O)CCl | inactive
O=[N+]([O-])c1c(Cl)c(Cl)c(Cl)c(Cl)c1Cl | inactive
CCC(C)c1ccc(O)cc1 (stereo not given) | inactive
Oc1cc(Cl)ccc1Oc1ccc(Cl)cc1Cl | 31.4 µM (active)
Nc1c(Cl)cc([N+](=O)[O-])cc1Cl | inactive
Clc1nc(Cl)nc(Cl)n1 | inactive
CC(C)(C)c1ccccc1O | inactive
CC(C)(OOC(C)(C)c1ccccc1)c1ccccc1 | inactive
CCCCCCOC(=O)c1ccccc1C(=O)OCCCCCC | inactive
CCCCC(CC)COC(=O)Cl (stereo not given) | inactive

assay: qHTS assay to identify small molecule agonists of the progesterone receptor (PR) signaling pathway - cell viability counter screen (AID 1346799; calls by dose curve; also: nearly all actives have a fitted effect of over 45% in size); conditions: PR-UAS-bla HEK293T viability, CellTiter-Glo luminescence, 16 h; series mostly up to 92.4 µM
Method in brief: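 Luminescence from CellTiter-Glo, added after the beta-lactamase FRET read in the same wells, gave cytotoxicity in PR-UAS-bla HEK293T cells treated with compounds for 16 hr at 37C.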

SMILES | Potency
O=C(Nc1ccc(Br)cc1)c1cc(Br)cc(Br)c1O | inactive
C[C@]12CCC(=O)C(O)=C1CC[C@@H]1[C@@H]2CC[C@]2(C)C(=O)CC[C@@H]12 | inactive
CCOCN(C(=O)CCl)c1c(C)cccc1CC | inactive
CCOC(=S)S | 4.86 µM (active)
Brc1ccc(Oc2cc(Br)c(Br)cc2Br)c(Br)c1 | 38.6 µM (active) and 43.6 µM (active)
O=C(O)CC[N+](=O)[O-] | inactive
CNC(=O)Oc1cccc2c1OC(C)(C)O2 | inactive
COP(=S)(OC)Oc1ccc([N+](=O)[O-])cc1 | inactive
Cc1cc(Cl)ccc1OCCCC(=O)O | inactive
CCC(CC)Nc1c([N+](=O)[O-])cc(C)c(C)c1[N+](=O)[O-] | inactive
CCCCOCCOP(=O)(OCCOCCCC)OCCOCCCC | inactive
CC(C)=CC1C(C(=O)OCc2coc(Cc3ccccc3)c2)C1(C)C (stereo not given) | inactive
O=S(=O)(Oc1ccc(Cl)cc1)c1ccc(Cl)cc1 | inactive
NC(=S)Nc1ccccc1 | inactive
Cc1ccc(N)c(N)c1 | inactive
O=[N+]([O-])c1c(Cl)c(Cl)c(Cl)c(Cl)c1Cl | inactive

SMILES | Potency
O=P(Oc1ccccc1)(Oc1ccccc1)Oc1ccccc1 | inactive
CCC(C)c1ccc(O)cc1 (stereo not given) | inactive
Oc1cc(Cl)ccc1Oc1ccc(Cl)cc1Cl | 31.4 µM (active) and inactive
C[C@]12CCC(=O)C[C@@H]1CC[C@@H]1[C@@H]2CC[C@]2(C)[C@@H](O)CC[C@@H]12 | 48 µM (active)
CCN(CC)N=O | inactive
Nc1ccc(-c2ccccc2)cc1 | inactive
CCN(CC)C(=O)SCc1ccc(Cl)cc1 | inactive
CN(C)c1ccc(C(=O)c2ccc(N(C)C)cc2)cc1 | inactive
Nc1ccc(-c2ccc(N)c(N)c2)cc1N | inactive
Clc1nc(Cl)nc(Cl)n1 | inactive
C=CCN(CC=C)C(=O)C(Cl)Cl | inactive
CC(C)(C)c1ccccc1O | inactive
CC(C)(OOC(C)(C)c1ccccc1)c1ccccc1 | inactive
CCCCCCOC(=O)c1ccccc1C(=O)OCCCCCC | inactive
CCCCC(CC)COC(=O)Cl (stereo not given) | inactive

assay: qHTS assay to identify small molecule antagonists of the TGF-beta/Smad signaling pathway - cell viability counter screen (AID 1346824); conditions: SBE-bla HEK293T viability, CellTiter-Glo luminescence; series mostly up to 76.8 µM; also: nearly all actives have a fitted effect of over 50% in size
Method in brief: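 Cytotoxicity counter-screen run in the same wells as the beta-lactamase Smad reporter read: CellTiter-Glo luminescence after 30 min at room temperature. HEK 293T SBE-bla cells had 5 hr compound exposure at 37 C with TGF-beta1 (0.25 ng/mL stock).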

SMILES | Potency
O=C(Nc1ccc(Br)cc1)c1cc(Br)cc(Br)c1O | 30.8 µM (active) and 21.9 µM (active) and 19 µM (active)
C[C@]12CCC(=O)C(O)=C1CC[C@@H]1[C@@H]2CC[C@]2(C)C(=O)CC[C@@H]12 | inactive
CCOCN(C(=O)CCl)c1c(C)cccc1CC | inactive
CCOC(=S)S | inactive
Brc1ccc(Oc2cc(Br)c(Br)cc2Br)c(Br)c1 | inactive
O=C(O)CC[N+](=O)[O-] | inactive
CNC(=O)Oc1cccc2c1OC(C)(C)O2 | inactive
COP(=S)(OC)Oc1ccc([N+](=O)[O-])cc1 | inactive
Cc1cc(Cl)ccc1OCCCC(=O)O | inactive
CCC(CC)Nc1c([N+](=O)[O-])cc(C)c(C)c1[N+](=O)[O-] | inactive
CCCCOCCOP(=O)(OCCOCCCC)OCCOCCCC | inactive
CC(C)=CC1C(C(=O)OCc2coc(Cc3ccccc3)c2)C1(C)C (stereo not given) | inactive
O=S(=O)(Oc1ccc(Cl)cc1)c1ccc(Cl)cc1 | inactive
CCc1cccc(CC)c1N(COC)C(=O)CCl | inactive
NC(=S)Nc1ccccc1 | inactive
Cc1ccc(N)c(N)c1 | inactive
O=[N+]([O-])c1c(Cl)c(Cl)c(Cl)c(Cl)c1Cl | inactive
O=P(Oc1ccccc1)(Oc1ccccc1)Oc1ccccc1 | inactive
CCC(C)c1ccc(O)cc1 (stereo not given) | inactive

SMILES | Potency
N#Cc1cc(Br)c(O)c(Br)c1 | inactive
Oc1cc(Cl)ccc1Oc1ccc(Cl)cc1Cl | inactive
C[C@]12CCC(=O)C[C@@H]1CC[C@@H]1[C@@H]2CC[C@]2(C)[C@@H](O)CC[C@@H]12 | inactive
CCN(CC)N=O | inactive
Nc1ccc(-c2ccccc2)cc1 | inactive
CCN(CC)C(=O)SCc1ccc(Cl)cc1 | inactive
CN(C)c1ccc(C(=O)c2ccc(N(C)C)cc2)cc1 | inactive
CCCCCCCCC(=O)NCc1ccc(O)c(OC)c1 | inactive
O=c1oc2ccccc2c(O)c1C(CC(O)c1ccc(-c2ccc(Br)cc2)cc1)c1ccccc1 (stereo not given) | inactive
Nc1c(Cl)cc([N+](=O)[O-])cc1Cl | inactive
Nc1ccc(-c2ccc(N)c(N)c2)cc1N | inactive
Clc1nc(Cl)nc(Cl)n1 | inactive
C=CCN(CC=C)C(=O)C(Cl)Cl | inactive
CC(C)(C)c1ccccc1O | inactive
CC(C)(OOC(C)(C)c1ccccc1)c1ccccc1 | inactive
CCC(C)(c1ccc(O)cc1)c1ccc(O)cc1 | inactive
CCCCCCOC(=O)c1ccccc1C(=O)OCCCCCC | inactive
CCCCC(CC)COC(=O)Cl (stereo not given) | inactive

From PubChem BioAssay (Tox21)
